Laboratory results as given in PubChem BioAssay (EPA / NIEHS).
Where “and” joins values, the source holds several entries; their conditions need not be identical. Equal values may be shown once. Records with an inconclusive call do not appear. The source holds several records for some structures; these can differ, active in one and inactive in another. Calls of active or inactive are those of the source. The calls were made as follows, unless noted: active = hit-call score of the fitted dose curve at least 0.9, where 1 is the maximum; inactive = score below 0.9.

Experiments:
[1] = CCTE_Shafer_MEA_acute_spike_number: CCTE's Neural Acute Assay for Total Number of Spikes, Shafer Lab (AID 2284008);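 as to AC50: curve fitted for decrease in spike count so AC50 reflects inhibitors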
How it was run: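 Rat cortical cultures, DIV 13/15, 37 C. 40 min baseline rec, cpd 0.03-40 uM, 40 min post-dose rec. Band-pass 300-5000 Hz, spike threshold 8x rms; % change in spike count per well, DMSO neg ctrl, loss-of-signal fit.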

[2] = CCTE_Shafer_MEA_acute_firing_rate_mean: CCTE's Neural Acute Assay for Mean Firing Rate, Shafer Lab (AID 2284009);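 also: analyzed for loss of signal so actives lower firing rate relative to DMSO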
How it was run: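 Read-out: well-mean spike rate (spikes/recording length/electrodes), % change from 40 min pre-dose baseline to 40 min with compound. Rat cortical cultures, DIV 13 or 15, 37 C; 0.03-40 uM; DMSO as negative control.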

[3] = CCTE_Harrill_HTTr_Viability_MCF7: CCTE's 6-hour Cell Viability Assessment for the High-Throughput Transcriptomics (HTTr) Platform, in MCF-7 cells cultured in DMEM + 10% fetal bovine serum, Harrill Lab (AID 2284010)
How it was run: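 Cells were dosed with chemicals in an eight-point dilution series, imaged 6 hours later for propidium iodide uptake, and the endpoint was analyzed by bidirectional fitting against DMSO as negative control.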

[4] = CCTE_Harrill_HTTr_Apoptosis_MCF7: CCTE's 6-hour Apoptosis Assessment for the High-Throughput Transcriptomics (HTTr) Platform, in MCF-7 cells cultured in DMEM + 10% fetal bovine serum, Harrill Lab (AID 2284011)
How it was run: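 Read-out: CellEvent Caspase 3/7 Green signal by high content imaging, gain-of-signal indicating apoptosis. MCF-7 cells, DMEM + 10% FBS, eight-point dilution series, 6 h exposure. Curves fitted bidirectionally relative to DMSO negative control.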

[5] = CCTE_Harrill_HTTr_CellCount_MCF7: CCTE's Cell Proliferation Assessment for the High-Throughput Transcriptomics (HTTr) Platform, Harrill Lab (AID 2284012; active = hit-call score of the fitted dose curve at least 0.9, where 1 is the maximum;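 also: count of Hoechst-stained nuclei per well by high-content imaging in MCF-7 cells; cells exposed to compound for six hours; intended direction is loss of nuclei count meaning fewer cells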)
How it was run: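 Chemicals in eight-point dilution series are added to MCF-7 cells for six hours, nuclei are stained with Hoechst and imaged, and per-well nuclei counts are fitted in both directions relative to DMSO controls.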

[6] = CCTE_Shafer_MEA_acute_burst_number: CCTE's Neural Acute Assay for Single-Electrode Bursts, Shafer Lab (AID 2284013)
How it was run: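 Rat cortical cultures, DIV 13/15; 40 min baseline, then 40 min with compound 0.03-40 uM, 37 C. Spikes: 300-5000 Hz band-pass, threshold 8x rms noise. Readout = % change in single-electrode bursts vs baseline, loss-of-signal fit.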

[7] = CCTE_Shafer_MEA_acute_burst_duration_mean: CCTE's Neural Acute Assay for Mean Burst Duration, Shafer Lab (AID 2284014);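 also: hits are decreases in mean burst duration relative to DMSO controls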
How it was run: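 Primary rat cortical neurons on 16-electrode MEA wells, treated on DIV 13 or 15 with compound (0.03-40 uM; ≥3 wells each). 40-min baseline and 40-min exposure recordings at 37 C; percent change in mean burst duration per well versus DMSO.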

[8] = CCTE_Shafer_MEA_acute_per_burst_spike_number_mean: CCTE's Neural Acute Assay for Average Number of Spikes Per Burst, Shafer Lab (AID 2284015);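 also: hits are decreases in mean spikes per burst versus baseline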
How it was run: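 Primary rat cortical neurons on 48-well MEA plates, treated on DIV 13 or 15 at 0.03-40 uM. Spontaneous activity recorded 40 min before and 40 min after compound at 37 C; percent change in mean spikes per single-electrode burst per well, fitted in the loss direction versus DMSO.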

[9] = CCTE_Shafer_MEA_acute_interburst_interval_mean: CCTE's Neural Acute Assay for Mean Interburst Interval, Shafer Lab (AID 2284016);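 also: percent change of mean interburst interval versus each well's own pre-dose baseline; curves fitted for decrease in interburst interval relative to DMSO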
How it was run: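 Primary rat cortical neurons on 16-electrode MEA wells were recorded 40 min at baseline on DIV 13 or 15, then 40 min after compound (0.03-40 uM), at 37 C. Value is percent change in mean interburst interval per well, DMSO as negative control.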

[10] = CCTE_Shafer_MEA_acute_burst_percentage_std: CCTE's Neural Acute Assay for Standard Deviation of Burst Percentage, Shafer Lab (AID 2284018);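 also: fitted in the negative direction so actives lower burst percentage SD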
How it was run: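 Primary rat cortical neurons on 16-electrode MEA wells were recorded 40 min at baseline (DIV 13 or 15), then 40 min after compound (0.03-40 uM), at 37 C. Well value is SD across electrodes of spikes-in-bursts/total spikes; endpoint is percent change, DMSO-referenced.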

[11] = CCTE_Shafer_MEA_acute_per_network_burst_spike_number_std: CCTE's Neural Acute Assay for Standard Deviation of Number of Spikes in a Network Burst, Shafer Lab (AID 2284020);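 also: fitted for decrease in spike-number SD versus DMSO so actives lower it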
How it was run: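 Primary rat cortical neurons on 48-well MEAs (16 electrodes/well) recorded at DIV 13 or 15: 40-min baseline, then 40 min with compound (0.03-40 uM), 37 C. Value is percent change in SD of spikes per network burst, relative to DMSO.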

[12] = CCTE_Shafer_MEA_acute_per_network_burst_electrodes_number_mean: CCTE's Neural Acute Assay for Mean Number of Electrodes in a Network Burst, Shafer Lab (AID 2284021);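 also: curves fitted for decreases only so hits reduce electrodes per burst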
How it was run: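 Readout: % change in mean electrodes active per network burst, post- vs pre-treatment, each well. Spikes detected at 8x rms noise after 300-5000 Hz band-pass; rat cortical cultures, DIV 13/15, compounds 0.03-40 uM, DMSO baseline.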

[13] = CCTE_Shafer_MEA_acute_network_burst_percentage: CCTE's Neural Acute Assay for Percentage of Network Bursts, Shafer Lab (AID 2284022);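 also: curves fitted for loss so actives lower network burst percentage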
How it was run: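 Rat cortical cultures, DIV 13/15; 20 min equilibration, 40 min baseline, compound 0.03-40 uM, 40 min recording, 37 C. Spikes: 300-5000 Hz band-pass, threshold 8x rms noise. Readout: % change in network-burst spike fraction; loss direction vs DMSO.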

[14] = CCTE_Shafer_MEA_acute_cross_correlation_area: CCTE's Neural Acute Assay for Area of Cross Correlation, Shafer Lab (AID 2284024);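 also: area under pooled inter-electrode spike cross-correlation near zero lag as percent change from own baseline; curves fitted for loss of cross-correlation area so actives lower synchrony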
How it was run: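 Rat cortical cultures, DIV 13/15, MEA; spikes detected at 8x rms noise (300-5000 Hz band-pass). Compound 0.03-40 uM, ≥3 wells each. Readout: % change in pooled inter-electrode cross-correlation area vs own baseline; DMSO negative control.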

[15] = CCTE_Shafer_MEA_acute_cross_correlation_HWHM: CCTE's Neural Acute Assay for Cross Correlation at Half Width at Half Maximum, Shafer Lab (AID 2284026);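 also: percent change per well from pre-dose baseline in spike cross-correlogram half width; hits are a decrease in cross-correlogram half width relative to DMSO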
How it was run: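 Read-out: half width at half maximum of action-potential cross-correlogram, percent change versus pre-treatment baseline, fitted in loss direction against DMSO. Rat cortical cultures, DIV 13 or 15, dosed 0.03-40 uM, 40-min recordings at 37 C.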

[16] = CCTE_Shafer_MEA_acute_synchrony_index: CCTE's Neural Acute Assay for Synchrony, Shafer Lab (AID 2284027);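 also: fitted for loss of signal so actives lower synchrony relative to DMSO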
How it was run: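 Readout is percent change in the unitless network synchrony index (0 low, 1 high) between a 40-min baseline and a 40-min recording in compound. Cultures were primary rat cortical neurons on MEAs, treated at 0.03-40 uM on DIV 13 or 15.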

[17] = CCTE_Shafer_MEA_dev_firing_rate_mean: CCTE's Neural Network Formation Assay for Mean Firing Rate, Shafer Lab (AID 2284031);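 also: AUC of well mean spike rate recorded on DIV 5 7 9 and 12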;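 as to AC50: curve fitted for loss of firing so AC50 reflects decreased mean firing rate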
How it was run: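 Rat primary cortical neurons were seeded on multielectrode arrays and treated from plating through day 12, with redosing at each feed. Spontaneous spiking was recorded four times; mean firing rate AUC was fitted downward against DMSO.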

[18] = biological target: Estrogen receptor (Homo sapiens) (UniProt P03372); assay: CCTE_Deisenroth_AIME_384WELL_LUC_Active: CCTE's 384-well Estrogen Receptor Transactivation Assay with AIME metabolic competence (ERTA luciferase; metabolism positive), Deisenroth Lab (AID 2284030; active = hit-call score of the fitted dose curve at least 0.9, where 1 is the maximum)
How it was run: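 Readout: bioluminescent luciferase induction in VM7Luc4E2 cells 24 hour after receiving medium from a 2 h rat hepatic S9 (induced, alginate microsphere) metabolism step. Concentrations 0.002 - 200 uM; activity scaled to 17beta-estradiol positive control.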

[19] = CCTE_Deisenroth_AIME_384WELL_CTox_Active: Cytotoxicity Assessment (CTOX) in CCTE's 384-well Estrogen Receptor Transactivation Assay with AIME metabolic competence (metabolism positive), Deisenroth Lab (AID 2284037; active = hit-call score of the fitted dose curve at least 0.9, where 1 is the maximum;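 also: chemicals first conditioned 2 h by alginate-bound induced rat liver S9 before cells; activity means signal loss indicating cell death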)
How it was run: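 VM7Luc4E2 breast cells received medium pre-incubated 2 h with chemical over alginate microspheres holding induced male Sprague Dawley rat liver S9; viability read 24 h later by protease-substrate fluorescence. Loss of signal, bidirectional fit, 0.002–200 uM.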

[20] = biological target: Estrogen receptor (Homo sapiens) (UniProt P03372); assay: CCTE_Deisenroth_AIME_384WELL_LUC_Inactive: CCTE's 384-well Estrogen Receptor Transactivation Assay without AIME metabolic competence (ERTA luciferase; metabolism negative), Deisenroth Lab (AID 2284038; active = hit-call score of the fitted dose curve at least 0.9, where 1 is the maximum;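 also: hits raise estrogen receptor luciferase signal so potencies reflect agonists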)
How it was run: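 Metabolism-negative mode: chemicals (10-point, 0.002–200 uM) held 2 h with alginate-water microspheres, then conditioned medium applied to VM7Luc4E2 cells for 24 h. Luciferase induction referenced to 17beta-estradiol.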

Measured: AC50

Sequence of Estrogen receptor (Homo sapiens) (P03372 whole entry, looked up): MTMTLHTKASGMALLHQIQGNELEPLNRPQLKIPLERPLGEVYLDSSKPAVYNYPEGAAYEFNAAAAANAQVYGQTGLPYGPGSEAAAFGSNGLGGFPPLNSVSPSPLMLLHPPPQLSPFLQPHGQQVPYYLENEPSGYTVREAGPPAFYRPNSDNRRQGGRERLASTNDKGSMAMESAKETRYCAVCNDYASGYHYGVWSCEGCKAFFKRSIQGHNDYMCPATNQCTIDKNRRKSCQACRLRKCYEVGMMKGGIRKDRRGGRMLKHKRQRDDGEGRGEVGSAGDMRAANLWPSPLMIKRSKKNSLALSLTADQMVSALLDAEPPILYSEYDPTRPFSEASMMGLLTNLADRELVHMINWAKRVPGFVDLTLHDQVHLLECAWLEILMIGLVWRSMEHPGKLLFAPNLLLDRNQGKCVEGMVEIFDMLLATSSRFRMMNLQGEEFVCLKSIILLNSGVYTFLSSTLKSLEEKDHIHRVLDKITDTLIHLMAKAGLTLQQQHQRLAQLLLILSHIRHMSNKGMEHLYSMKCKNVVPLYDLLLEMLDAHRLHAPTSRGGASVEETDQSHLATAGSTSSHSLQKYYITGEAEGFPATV

CNC(=O)CSP(=S)(OC)OC
inactive: [1] | [2] | [3] | [4] | [5] | [6] | [7] | [8] | [9] | [10] | [11] | [12] | [13] | [14] | [15] | [16] | [17]
active: [17] 79.3 µM

Oc1cc(Cl)ccc1Oc1ccc(Cl)cc1Cl
active: [1] 1.89 µM | [2] 1.89 µM | [6] 1.29 µM | [9] 1.2 µM | [13] 5 µM | [15] 20 µM | [16] 5 µM | [17] 10 µM
not listed: [18] | [19] | [20]
inactive: all other assays above

CCC(C)(C)C(=O)OC1=C(c2ccc(Cl)cc2Cl)C(=O)OC12CCCCC2
inactive: [1] | [2] | [3] | [4] | [5] | [6] | [7] | [8] | [9] | [10] | [11] | [12] | [13] | [14] | [15] | [16] | [17]
active: [7] 25.9 µM | [8] 20 µM | [14] 20 µM | [15] 0.106 µM | [16] 5.2 µM

CC[C@H](C)[C@H]1O[C@]2(C=C[C@@H]1C)C[C@@H]1C[C@@H](C/C=C(\C)[C@@H](O[C@H]3C[C@H](OC)[C@@H](O[C@H]4C[C@H](OC)[C@@H](O)[C@H](C)O4)[C@H](C)O3)[C@@H](C)/C=C/C=C3\CO[C@@H]4[C@H](O)C(C)=C[C@@H](C(=O)O1)[C@]34O)O2 (tested in a mixture with another compound)
active: [1] 0.0048 µM | [2] 0.00477 µM | [6] 0.00721 µM | [7] 0.0208 µM | [8] 0.00576 µM | [10] 0.0752 µM | [11] 0.00528 µM | [12] 0.05 µM | [14] 0.00277 µM | [15] 0.0109 µM | [16] 0.165 µM | [17] 0.611 nM and 1.02 nM
inactive: [3] | [4] | [5] | [9] | [13]

O=S1OCC2C(CO1)C1(Cl)C(Cl)=C(Cl)C2(Cl)C1(Cl)Cl (stereo not given)
inactive: [1] | [2] | [3] | [4] | [5] | [6] | [7] | [9] | [10] | [11] | [12] | [13] | [14] | [15] | [16] | [17] | [19]
active: [7] 0.269 µM | [8] 223 nM and 58.3 nM | [10] 0.102 µM | [11] 0.348 µM | [12] 0.177 µM | [13] 24.4 µM | [14] 0.0502 µM | [15] 19.8 µM | [16] 23.7 µM | [18] 13.8 µM | [20] 12 µM

C[C@H]1[C@H](c2ccc(Cl)cc2)SC(=O)N1C(=O)NC1CCCCC1
active: [1] 13 µM | [2] 13.1 µM | [6] 10.3 µM | [7] 20 µM | [8] 17.2 µM | [9] 28.7 µM | [10] 28.4 µM | [11] 20 µM | [15] 23.5 µM | [16] 20 µM
inactive: [3] | [4] | [12] | [13] | [14] | [18] | [19] | [20]
